Screens: PubChem BioAssay, several laboratories
BoNT A protease – BoNT A light chain protease inhibition | multiplex microsphere protease substrate cleavage, flow cytometry | inhibition, % at 10 µM | 360,000 compounds, 0.17% hits | AID 588499; also: plate controls were buffer without enzyme for full effect and enzyme alone for no effect
MazEF act – MazEF (E. coli) toxin RNase activation | FAM/BHQ RNA-DNA oligo cleavage fluorescence, 5 h | P0AE70 | AID 504720 | activation, % at 20 µM | 350,000 compounds, 0.32% hits; in the data active = activation above about 50%
Target sequence (P0AE70 whole entry, looked up): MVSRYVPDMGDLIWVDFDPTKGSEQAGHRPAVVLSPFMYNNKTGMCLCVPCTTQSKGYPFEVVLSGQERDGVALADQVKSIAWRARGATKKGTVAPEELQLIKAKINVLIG
Anthrax LF inh2 – blocks Bacillus anthracis lethal factor protease | P15917 | multiplex microsphere protease cleavage assay, LF | inhibition, % at 10 µM | 360,000 compounds, 0.12% hits; also: plate controls were buffer without enzyme for full effect and enzyme alone for no effect
Autofluor counter – compound fluorescence in toxin protease inhibitor counterscreen; compound autofluorescence counterscreen, microsphere flow cytometry; active compounds read high; fluorescence intensity (concentration not given with the values); 360,000 compounds, 3.1% hits; AID 624483; in the data active = fluorescence intensity above about 16000; inconclusive = no clear call, values can overlap the other calls
BoNT F protease – inhibitors of Botulinum neurotoxin F light chain protease; Multiplex microsphere protease cleavage assay, flow cytometry; inhibition, % at 10 µM; 360,000 compounds, 0.22% hits; AID 588497; in the data active = inhibition above about 35%, passing the limit was not always enough; inconclusive = no clear call, values can overlap the other calls; also: plate controls were buffer without enzyme for full effect and enzyme alone for no effect
VHR inh abs – DUSP3 (human) phosphatase inhibition; recombinant VHR phosphatase, pNPP absorbance; inhibition, % at 13.3 µM; 290,000 compounds, 0.52% hits; AID 1654; in the data active = inhibition above about 50%
Target sequence (P51452 whole entry, looked up): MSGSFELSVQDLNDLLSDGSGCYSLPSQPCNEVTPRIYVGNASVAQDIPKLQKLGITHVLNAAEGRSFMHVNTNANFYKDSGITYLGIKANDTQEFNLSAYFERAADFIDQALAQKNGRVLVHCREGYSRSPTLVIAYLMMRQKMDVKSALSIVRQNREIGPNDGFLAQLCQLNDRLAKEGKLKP
An asterisk follows results filed as active; ? = inconclusive; / = no result given. Rows were chosen to be rich in hits. Some 4% of all compounds tested hit in one or more screens of this group. Rule as the data show it, unless noted: active = inhibition above about 30%; inconclusive = no clear call, values can overlap the other calls; inactive = below that.

SMILES	BoNT A protease	MazEF act	Anthrax LF inh2	Autofluor counter	BoNT F protease	VHR inh abs
CCCCn1c(=O)c(F)cn(Cc2ccc(OC)c([N+](=O)[O-])c2)c1=O	-1	-5	0	2445	-6	-3
CCC(C)C1Nc2ccc(C(=O)NCc3ccc4c(c3)OCO4)cc2NC1=O (stereo not given)	1	9	-7	3829	-6	-3
O=C(NCCc1ccccc1)c1cnc(Cl)c(Cl)c1	0	9	35*	2953	5	-6
COc1ccc(N(CC(=O)NCc2ccco2)S(=O)(=O)c2ccc(OC)c(OC)c2)cc1	?	0	-3	22427*	5	-5
Cc1ccc(OCC(=O)Nc2cccc(-c3nnc(-c4ccccc4)o3)c2)c(C)c1	?	-1	-3	21189*	3	20
COc1cc(SC)ccc1C(=O)NCc1ccc(C)cc1	2	-9	-2	19956*	3	8
CCn1c(SCC(=O)N/N=C/C=C\c2ccccc2[N+](=O)[O-])nc2ccccc21	?	7	1	22694*	-2	2
CCc1ccc(-c2cn3c(n2)SCC3)cc1	0	-6	1	2454	0	-21
Cc1nc2sc(C(c3ccc(Cl)cc3)N3CC(C)OC(C)C3)c(O)n2n1 (stereo not given)	2	3	1	3430	36*	11
CC(=O)N1CCN(c2ccc(NC(=S)NC(=O)c3ccccc3)cc2)CC1	-2	-4	0	9272	2	-1
Cc1cc(C)c2nc(-c3ccccn3)cc(C(=O)Nc3ccc(S(=O)(=O)Nc4cc(C)on4)cc3)c2c1	?	-1	-7	16205*	-2	6
Cc1ccc2ncc(NC(=O)c3ccc(F)cc3)c(=O)n2c1	0	-3	0	3357	22	16
CNC(=S)N(Cc1ccco1)Cc1cc2cc(OC)ccc2[nH]c1=O	0	4	4	3179	-6	30
CCOc1ccc(N2C(=O)S/C(=C\c3cccn3C)C2=O)cc1	1	28	-2	2531	-4	-16
COc1ccc(-c2nnc3n2N=C(C)CS3)cc1	?	4	-1	23552*	-1	15
COc1ccc(C(=O)C(Cc2ccccc2)N(C)C)cc1 (stereo not given)	1	9	-2	16157*	1	-1
O=C(Nc1ccc(-c2nc3ccccc3o2)c(O)c1)c1cc(-n2cnnc2)ccc1Cl	-2	-22	1	21640*	-2	-4
COc1cccc(C2=NOC(C(=O)Nc3cc(C)nn3-c3ccccc3)C2)c1OC (stereo not given)	0	4	-2	6049	5	34
Oc1cc2c(cc1CN1CCN(c3ccccc3)CC1)CCC2	-3	1	-11	3386	-42	/
Cc1ccccc1N1C(=O)CC(=O)NC1=O	-7	5	1	21951*	-8	2
CC1Cc2ccccc2N1C(=O)CCS(=O)(=O)c1cccs1 (stereo not given)	-1	-9	13	6867	4	-7
CCn1nc(C)cc1C(=O)N1CCCC(C(=O)c2ccc(Oc3ccccc3)cc2)C1 (stereo not given)	2	-12	3	5830	19	57*
O=C(Nc1ccccc1C(F)(F)F)C1CC(=O)N(c2ccccc2F)C1 (stereo not given)	4	-2	-9	21214*	4	-2
CCN(Cc1cnn(C)c1)C(=O)c1ccc2nc(Cc3ccccc3F)oc2c1	0	3	0	3399	1	/
C=CCn1c(COc2ccc(F)cc2)nnc1SCC(=O)N1CC(=O)Nc2ccccc21	-4	-7	1	21515*	-4	8
SMILES	BoNT A protease	MazEF act	Anthrax LF inh2	Autofluor counter	BoNT F protease	VHR inh abs
Cc1occc1C(=O)N1CCN(C(c2ccccc2)c2ccccc2)CC1	-1	-11	-1	22960*	-1	-2
COc1cc2c(cc1NC(=O)CCCCCN1C(=O)CCC1=O)oc1ccccc12	0	-6	0	24230*	-2	-12
O=C1C(=C2CCCCC2)SC(=S)N1Cc1ccco1	?	-17	-4	23926*	-2	32
Nc1nc2ccccc2n1Cc1ccc(Cl)c(Cl)c1	-2	14	2	3724	10	-4
O=C1Nc2ccccc2CCC1Sc1nnc(-c2ccc(Cl)cc2)s1 (stereo not given)	-3	2	-2	24726*	-4	4
COc1ccc(F)cc1S(=O)(=O)NC1CCCC1	-2	-9	0	20620*	-2	16
O=C(/C=C/Nc1ccc([N+](=O)[O-])cc1Br)c1cccc2ccccc12	38*	6	18	2150	-4	-7
Cc1nnc(SCC(=O)N2CCC(c3noc4ccc(F)cc34)CC2)s1	0	2	1	10796	-3	3
COc1cc(C(=O)Nc2nnc(Cc3ccccc3)s2)cc(OC)c1OC	-2	4	17	3968	-5	4
Cc1ccc(N(CC(=O)N2CCCC2)S(C)(=O)=O)cc1C	2	2	-13	3771	?	58*
CCOC(=O)c1sc(NC(=O)CSc2nnc(C)s2)c(C(=O)OCC)c1C	1	7	0	22787*	2	9
COc1ccc(Br)cc1C(=O)Nc1ccc(O)cc1	0	5	6	7403	-12	-8
CCc1c(C)sc(NC(=O)c2cc(-c3ccc(OC)c(OC)c3)on2)c1C#N	0	-2	2	9787	0	14
COC(=O)c1ccc(Cn2nnc3ccccc32)cc1	-1	5	0	5583	10	13
Cc1ccc2nc(SCC(=O)NCc3ccco3)c(C)cc2c1	0	-2	-1	2608	-1	10
O=C(ONc1ccc(N=NC(=O)c2ccccc2O)cc1)c1ccccc1	0	1	-3	11081	-4	52*
CCc1nc(SCC(=O)NNC(=O)C(C)C)c2ccccc2n1	?	-4	-223	?	?	2
Cc1c(Cl)cccc1NC(=O)CN1CCN(CCO)CC1	2	12	-11	22331*	2	22
CCOc1ccccc1N1C(=O)NC(=O)/C(=C/c2ccc3c4c(cccc24)CC3)C1=O	/	-15	/	/	/	22
O=C1C(Oc2ccccc2)C(c2cccs2)N1Cc1ccc2c(c1)OCO2 (stereo not given)	0	-5	-1	9394	3	27
O=C(CCC1CCN(Cc2ccc(Cl)cc2)CC1)NC1CC1	-1	8	-7	4268	?	70
Cc1ccsc1C(=O)NN=C1CCCCCC1	-2	8	-2	?	-2	53*
CCOC(=O)c1cccc(NC(=O)CSc2nc(N)cc(N)n2)c1	2	-1	-6	8626	11	56*
